About 140 (12%) of roughly 1,200 compounds were called active. The rule behind the calls is not given here. The entries come from a sample that favours actives as a whole.

The test is described as follows: restoration of mutant CFTR halide transport – FRT cells, YFP quenching, cherry-pick, dose response (AID 743402). The format is functional, cell-based.
As to `O=C1NC(=O)C(=Cc2c(Cl)cccc2Cl)C(=O)N1`, the AbsAC35 is 29.4 µM (active).

With `O=C(Nc1ccccc1)N1CCCCN2[C@@H](CO)[C@H](c3ccc(C#Cc4ccccc4)cc3)[C@@H]2C1`, the AbsAC35 was 31.2 µM (active).

The record behind these values is ChEMBL document CHEMBL1201862, “PubChem BioAssay data set” (2004).
